# Assay results taken from PubChem BioAssay AID1049 (The Scripps Research Institute Molecular Screening Center, 2008).
# Hit rate of the full screen: of about 200,000 compounds, about 780 (0.39%) were called active. Rule as the data show it: active = TR-FRET ratio above about 2000; inactive = the rest. Many of the other results were omitted from the sample, so actives are more common in it than they were.
# Assay: detection-format interference in TR-FRET ratio – biochemical, artefact control for PPARgamma SRC-2 agonist project, primary screen (AID 1049)
# Details: TR-FRET artefact counter-screen; at 8 µM; stronger effect = higher value
row,Compound,TR-FRET ratio
1,Cn1c(-c2sc3cc(C(F)(F)F)cnc3c2-c2ccccc2)n[nH]c1=S,2810 (active)
2,COC(=O)C(C)NC(=O)COc1ccc2ccccc2c1 (stereo not drawn),1440 (inactive)
3,CC(=O)c1ccc(-n2nnnc2SCC(=O)N2CCN(C(=O)c3ccco3)CC2)cc1,1580 (inactive)
4,CCN(CC)C(=O)C(=O)Nc1cccc(Br)c1,1590 (inactive)
5,CCn1cc(C(=O)Nc2cc(C)ccc2C)c(=O)c2ccc(C)nc21,1650 (inactive)
6,CNc1nccc(-c2ccc(Cl)cc2)c1C#N,1580 (inactive)
7,CCN(CC)S(=O)(=O)c1ccc(N(C)Cc2cccc(OC)c2OC)nc1,1770 (inactive)
8,COC(=O)c1ccc(-c2noc(CN(Cc3ccccn3)CC3CCCO3)n2)cc1 (stereo not drawn),1700 (inactive)
9,CCN(CCCNC(=O)CSc1cc(=O)n(C)c2cc(Cl)ccc12)Cc1ccccc1,2600 (active)
10,C/C(CC(=O)NC(C)(C)C)=N\NC(=O)c1ccco1,1540 (inactive)
11,CCOC(=O)c1cc2sccc2n1Cc1ccc(C#N)cc1,1400 (inactive)
12,COC(=O)CN1C(=O)N/C(=C/c2ccc(OC)c(C)c2OC)C1=O,1240 (inactive)
13,COC(=O)CSc1nccc(-c2cccs2)n1,1880 (inactive)
14,CCOc1ncccc1C(=O)OCC(=O)NC1CC1,1600 (inactive)
15,Nc1nnc(SCC(=O)Nc2ccc3nc(SCC(=O)Nc4ccccc4)sc3c2)s1,1750 (inactive)
16,N#Cc1ccc(-c2ccc(Cl)cc2)nc1Oc1ccc(F)cc1,5180 (active)
17,CN(C)/C=C(/C(=O)c1ccccc1)S(=O)(=O)c1ccc(Cl)cc1,1390 (inactive)
18,Cn1c(=O)cc(SCC(=O)N2CCN(C(=O)c3ccco3)CC2)c2ccccc21,2320 (active)
19,Cc1ccc(CN2CCN(Cc3ccc(OCCO)cc3)CC2CCO)o1 (stereo not drawn),1600 (inactive)
20,CC(=O)N1c2ccccc2N(Cc2ccc([N+](=O)[O-])cc2)C(=O)C1(C)C,1510 (inactive)
21,Cc1ccc(-c2cc(C(=O)NCc3cn(C)nc3C)c3cc(Br)ccc3n2)cc1,2980 (active)
22,Cc1nc2ccccc2cc1OCc1ccc(F)cc1,1730 (inactive)
23,O=C(CSc1c2c(nc3ccc(Cl)cc13)CCCC2)NCc1ccco1,2000 (active)
24,Cc1c(Cc2ccccc2)c(=O)oc2cc(OCC(N)=O)ccc12,1400 (inactive)
25,CC(O)c1cccc(NC(=O)Cc2cccc3ccccc23)c1 (stereo not drawn),1490 (inactive)

row,Compound,TR-FRET ratio
1,COc1ccc(OC)c(Cc2nnc(CCC(=O)NC3CCCC3)o2)c1,1590 (inactive)
2,Cc1ccc(N2C(=O)C(NC(=O)c3c(F)cccc3F)(C(F)(F)F)C3=C2CC(C)(C)CC3=O)cc1 (stereo not drawn),1460 (inactive)
3,CC(NC(=S)Nc1ccc(S(N)(=O)=O)cc1)c1ccc2c(c1)OCO2 (stereo not drawn),1640 (inactive)
4,CCN(C(=O)COC(=O)c1c(NC(C)=O)sc(C)c1C)C1CCS(=O)(=O)C1 (stereo not drawn),1610 (inactive)
5,COc1cc(C2C(C(=O)c3ccc(C)o3)=C(O)C(=O)N2Cc2cccnc2)ccc1O (stereo not drawn),1570 (inactive)
6,O=C(c1cc2sccc2n1Cc1ccc(F)cc1)N1CCc2ccccc21,2950 (active)
7,O=C(O)Cc1sc(-c2ccccc2)nc1-c1cccs1,2400 (active)
8,CN1CCN(/N=C/c2ccc(C#N)cc2)CC1,1460 (inactive)
9,CCC1CO/C(=C(\C(=C(Cl)Cl)N2CCOCC2)[N+](=O)[O-])N1 (stereo not drawn),1690 (inactive)
10,Cc1cc(NC(=O)CSc2nnc(Nc3ccccc3F)s2)no1,1500 (inactive)
11,CN(C)c1ccc(N/C=C/C(=O)C(F)(F)F)cc1,2200 (active)
12,Cc1cc(=O)n2[nH]c(-c3sccc3-n3c(C)ccc3C)cc2n1,1620 (inactive)
13,O=C(CSCc1ccc(Cl)cc1)N1CCCCC1,1510 (inactive)
14,COc1cccc(CN2CCNC(=O)C2CC(=O)N(C)CCc2ccccn2)c1 (stereo not drawn),1620 (inactive)
15,O=C(CSc1cccc2cccnc12)N/N=C/c1cccnc1,2120 (active)
16,COc1ccc(Cc2nnc(NC(=O)Cc3cccs3)s2)cc1,1330 (inactive)
17,O=C(NCc1ccco1)c1cc(-c2cccnc2)nc2ccc(Cl)cc12,1650 (inactive)
18,Cc1cc(OCCCN2CCN(Cc3ccccc3)CC2)ccc1[N+](=O)[O-],2000 (active)
19,Cc1cc(=O)[nH]c(SCC(=O)N2c3ccccc3CC2C)n1 (stereo not drawn),1610 (inactive)
20,Cc1nnc(SCc2cccc(Cl)c2)n(N)c1=O,1460 (inactive)
21,N#Cc1ccc(-c2ccc(F)cc2)nc1Sc1ccccc1,1500 (inactive)
22,Cc1ccc(S(=O)(=O)NC(C(=O)N2CCOCCOCCOCCOCC2)c2ccccc2)cc1 (stereo not drawn),1360 (inactive)
23,Cc1nc(-c2ccccc2)sc1-c1nc(-c2ccccc2)ncc1S(=O)(=O)c1ccccc1,1980 (active)
24,COc1ccc2c(Cl)c(-c3nnco3)sc2c1,2130 (active)
25,O=C(CSCc1ccccc1)N1CCc2ccccc21,1410 (inactive)

row,Compound,TR-FRET ratio
1,CN(C)C(=O)c1ccc2c(c1)C1C3CCC(C3)C1C(c1ccccc1)N2 (stereo not drawn),1630 (inactive)
2,COc1ccc(C2/C(=C(/O)c3ccccc3)C(=O)C(=O)N2c2ncccn2)cc1OC (stereo not drawn),1610 (inactive)
3,CCCOc1ccc(NC(=O)C2OC3OC(C)(C)OC3C3OC(C)(C)OC23)cc1 (stereo not drawn),1480 (inactive)
4,Cc1cc2ccccc2n1CCNC(=O)COc1ccc2ccccc2c1,3050 (active)
5,Cc1ccc(-c2csc(SCC(=O)Nc3cc(C)on3)n2)cc1,1440 (inactive)
6,CC(=O)c1cccc(CN2CCC(CO)(Cc3ccccc3)CC2)c1,1590 (inactive)
7,Cc1cccc(-c2ncc(CN3CCC(CO)(CCCc4ccccc4)CC3)cn2)c1,1690 (inactive)
8,COc1ccccc1C1/C(=C(/O)c2ccc(OC(C)C)cc2)C(=O)C(=O)N1c1cc(C)on1 (stereo not drawn),1930 (inactive)
9,CCOC(=O)N1CCC(NC(=O)COc2cc(=O)n(C)c3ccccc23)CC1,1480 (inactive)
10,CN(C)c1ccnc(Oc2ccc(F)cc2)c1C#N,1800 (inactive)
11,COc1ccc(-c2csc(Cc3nc(O)cs3)n2)cc1,1650 (inactive)
12,Cc1cc(OCCN2CCCC2)cc(C(C)C)c1,1530 (inactive)
13,O=C(/C=C/Nc1ccccc1OC(F)(F)F)C(F)(F)F,1490 (inactive)
14,CC(C)(C)N(CC#CCC(O)(c1ccccc1)C1CCCC1)CCO (stereo not drawn),1230 (inactive)
15,O=C(/C=C/c1ccccc1[N+](=O)[O-])OC1CCCCC1=O (stereo not drawn),1570 (inactive)
16,Cc1ccc(CNC(=O)COc2ccc3c(c2)CCC3)cc1,1560 (inactive)
17,CCN(CC)CCCNC(=O)CCc1ccccc1,1550 (inactive)
18,CCN(CCn1cccn1)Cc1cn[nH]c1-c1ccc(OC)cc1F,1510 (inactive)
19,CCCn1c(N)c(C(=O)CSc2nc3ccccc3c(=O)n2-c2ccc(OC)cc2)c(=O)[nH]c1=O,1480 (inactive)
20,CC(Sc1nnnn1C)C(=O)NC(=O)NC1CCCCC1 (stereo not drawn),1580 (inactive)
21,Cc1cc(NC(C)C)n2c(nc3ccccc32)c1C#N,1630 (inactive)
22,Cc1cc(C)c2c(NC(=O)C3CC3)nn(C)c2n1,1370 (inactive)
23,COc1cc(C2C(C(=O)c3ccc(C)o3)=C(O)C(=O)N2CCc2ccccc2)ccc1O (stereo not drawn),1530 (inactive)
24,CNC(=S)N1N=C(c2ccccc2)CC1c1ccc(Br)cc1 (stereo not drawn),1990 (active)
25,O=C(O)Cc1sc(-c2ccc(C(=O)O)cc2)nc1-c1ccccc1,1800 (inactive)

row,Compound,TR-FRET ratio
1,Cc1cccc2cc(CN(Cc3cccs3)C(c3nnnn3C3CCCC3)C(C)C)c(=O)[nH]c12 (stereo not drawn),1580 (inactive)
2,COc1ccc(NC(=O)COC(=O)c2ccc(NS(=O)(=O)/C=C/c3ccccc3)cc2)cc1,1720 (inactive)
3,C=CCNC(=O)CSc1nc2sc(C)c(C)c2c(=O)[nH]1,1430 (inactive)
4,CCN(CC)CCCNC(=O)c1cc(-c2cccc(Cl)c2)on1,1610 (inactive)
5,CN(CC(=O)N1CCN(c2ccccc2)CC1)S(=O)(=O)c1cccs1,1460 (inactive)
6,CC(=O)Oc1ccc2c(C)c(CC(C)O)c(=O)oc2c1 (stereo not drawn),1440 (inactive)
7,O=C(c1ccccc1Cl)N(Cc1ccccc1F)N1C(=O)CCCC1=O,1650 (inactive)
8,Cn1c(-c2sccc2OCc2cccc(C(F)(F)F)c2)n[nH]c1=S,1690 (inactive)
9,Cc1cc(C)nc(/N=C2\NC(=O)CC(C(=O)O)N2c2ccc(Cl)cc2Cl)n1 (stereo not drawn),1590 (inactive)
10,CCCOc1ccc(N/C=C/C(=O)C(C)(C)C)cc1,1530 (inactive)
11,Cc1cccc2cc(CN(Cc3ccc4c(c3)OCO4)Cc3nnnn3C3CCCC3)c(=O)[nH]c12,2020 (active)
12,CCOC(=O)c1sc(NC(=O)CSc2n[nH]c(CC)n2)nc1C,1730 (inactive)
13,COc1ccc(Cl)cc1C(=O)NCc1cn(C)nc1C,1670 (inactive)
14,COc1cc(OC)cc(-c2nnc(SCC(=O)Nc3ccc(C(=O)O)cc3)s2)c1,2010 (active)
15,C=CCn1c(-c2sc(-c3ccccc3)nc2C)n[nH]c1=S,1590 (inactive)
16,COc1ccc(/C(O)=C2/C(=O)C(=O)N(c3nc(C)c(C)s3)C2c2ccco2)cc1 (stereo not drawn),2180 (active)
17,Cc1n[nH]c(=S)n1/N=C/c1ccc(Br)o1,1670 (inactive)
18,Cc1ccc(CN(Cc2cccnc2)C(=S)Nc2cccc(Cl)c2C)cc1,1420 (inactive)
19,CCOc1ccc(N2C(=O)Nc3ccccc3C2(O)C(=O)NCc2ccco2)cc1 (stereo not drawn),1700 (inactive)
20,O=C(Nc1cccc(CCc2ccccn2)c1)c1ccc(Cl)cc1,1410 (inactive)
21,Cc1ccc2nc(-c3cccc(Br)c3)cc(C(=O)Nn3cnnc3)c2c1,1400 (inactive)
22,CCOC(=O)c1sc(NC(=O)COc2ncnc3ccccc23)c(C(=O)OCC)c1C,1580 (inactive)
23,CCCCCC(O)c1cccc(OCc2ccc3ccccc3n2)c1 (stereo not drawn),1460 (inactive)
